Shiga inhibitor: A qHTS for Small Molecule Inhibitors of Shiga Toxin. Vero cells, Shiga toxin protein synthesis inhibition reporter. inhibition, % at 38.7 µM. 290,000 tested, 9.2% active; in the data active = inhibition mostly above about 28%, no sharp cut-off; inactive = mostly below about 43%; also: 0% is about no effect
Marburg entry inh: qHTS for inhibitors of binding or entry into cells for Marburg Virus; AID 540276, 2011; Potency, µM (titrated, usually from 37.8 µM), inactives show top-dose activity change, negative = inhibition, actives largely listed as inhibitors; 300,000 tested, 1.8% active; Marburg virus pseudotyped entry inhibition, cell reporter; calls by dose curve; tested in HEK293 cells; also: potency is read from the fitted curve at half-maximal effect; % is scaled to controls: 0 for no effect and ±100 for the full control effect
CHX counter: Cycloheximide Counterscreen for Small Molecule Inhibitors of Shiga Toxin. cell reporter, cycloheximide protein synthesis inhibition counterscreen. max response, %. 300,000 tested, 12% active; in the data active = max response mostly above about 13%, no sharp cut-off; inactive = mostly below about 14%; also: read at 38.3 µM for the half of the compounds with a filed dose; 0% is about no effect
LASV entry inh: qHTS for Inhibitors of binding or entry into cells for Lassa Virus | Potency, µM (top dose mostly 37.9 µM), inactives show top-dose activity change, negative = inhibition, hits mostly inhibitors | AID 540256, 2011 | Lassa virus pseudotype entry inhibition, cell reporter | 300,000 tested, 1.2% active; calls by dose curve; tested in HEK293 cells; also: potency is read from the fitted curve at half-maximal effect; % is scaled to controls: 0 for no effect and ±100 for the full control effect; nearly all actives have a fitted effect of over 50% in size
* = called active by the depositor; i = inactive; ? = inconclusive; nt = not tested or not shown; + = active, no number; [ ] = dose if it differs, or a comment. This is a sample that favours compounds with a hit; in the whole collection about 12% have one here.

SMILES | Shiga inhibitor | Marburg entry inh | CHX counter | LASV entry inh
Cc1cccc(OCCNc2cc(N3CCN(C)CC3)ccc2[N+](=O)[O-])c1 | -14 | ? | -3 | ?
COc1ccc(CCC(=O)Nc2nc3ccccc3[nH]2)cc1 | 42 | 7% | 19* | ?
COc1ccc(OC)c(NC(=O)c2cn(CC(C)C)c(=O)c3cc(OC)c(OC)cc23)c1 | nt | -50%[46.1 µM] | nt | ?
COc1ccccc1CNC(=O)Cc1ccc(Br)cc1 | + | 1% | 35* | -4%
Cc1nc(-c2ccc(C)c(N3CCN(C(=O)Nc4ccc(Br)cc4)CC3)c2)no1 | nt | nt | nt | -20%[46.1 µM]
Cc1nc(-c2ccccc2)nc2sc(C(=O)c3ccc(F)cc3)c(N)c12 | -10 | nt | 2 | nt
COc1cc(NC(=O)C2=C(N3CCOCC3)/C(=C/c3ccc(Cl)cc3)CC2)cc(OC)c1OC | -4 | 16µM* | 0 | -18%
C(=C\c1nc(-c2ccncc2)no1)/c1ccccc1 | 1 | ? | -1 | ?
COCCNc1oc(/C=C/c2ccccc2)nc1C#N | 113* | 8% | 56* | ?
CC(CN1CCCC1)OC(=O)c1ccccc1Cl (centres undefined) | -12 | 13% | 3 | 17%
O=[N+]([O-])c1cccc(C2=NC(c3ccccc3)CO2)c1 (centres undefined) | 81* | 9% | 23* | -6%
COc1ccc2nc(/C=N/NC(=O)[C@H](C)NC(=O)OC(C)(C)C)ccc2c1 | + | 28% | 16* | 11%
CCOC(=O)N1CCN(c2ccc(F)cc2[N+](=O)[O-])CC1 | -12 | -28% | -3 | -11%
O=C(Nc1ccc(N2CCN(C(=O)c3ccco3)CC2)cc1)c1ccc([N+](=O)[O-])cc1Cl | 19 | nt | 0 | nt
Cc1ccc2oc(C(=O)Nc3nonc3C)c(C)c2c1 | 67* | nt | 28* | nt
Cc1ccc(Nc2ncc3c(n2)CC(C)CC3=O)c(C)c1 (centres undefined) | 97* | nt | 39* | nt
CCOc1ccc(NC(=O)NC(C)CC)cc1 (centres undefined) | 42* | ? | 40* | 11%[46.1 µM]
CC(=O)c1ccccc1NCC(=O)Nc1ccc(C)cc1 | 61* | -1% | 30* | 12%
COCc1cc(C)n(CC(=O)Nc2ccc(NC(C)=O)cc2)c(=O)c1C#N | nt | 0%[46.1 µM] | nt | -2%[46.1 µM]
Nc1cccc(-c2cn3cc(C(F)(F)F)cc(Cl)c3n2)c1 | 64* | ? | 36* | ?
Cc1ccc(C(=O)NCc2ccc3c(c2)OCO3)cc1C | 55* | nt | 35* | nt
CC(=NCCc1ccccc1)C1=C(O)CCC1=O | -3 | -3% | -1 | -1%
O=C(Nc1cccc(C(=O)Nc2ccc(Br)cc2)c1)c1ccccc1 | 25 | nt | 16* | nt
O=C(NCCCN1CCCC1)Nc1ccccc1[N+](=O)[O-] | -1 | -12% | -3 | -18%
CNC(=O)[C@H]1O[C@H](n2cnc3c(NCc4cccc(I)c4)ncnc32)[C@@H](O)[C@@H]1O | nt | 3% | nt | nt
SMILES | Shiga inhibitor | Marburg entry inh | CHX counter | LASV entry inh
c1ccc(C2CCC(N3CCN(c4ccccc4)CC3)CC2)cc1 (centres undefined) | 15 | ? | 4 | 2.8µM*
COc1ccc(CCNC(=O)C(NS(=O)(=O)c2ccc3c(c2)CCN3C(C)=O)C(C)C)cc1OC (centres undefined) | -4 | nt | 0 | nt
COc1ccc(CCNC(=O)c2ccc3c(c2)N=C(C)c2ccccc2S3)cc1OC | nt | -21%[46.1 µM] | nt | -16%[46.1 µM]
O=C(OCc1ccccc1Cl)c1ccc(-c2nnn(Cc3ccc(F)cc3)n2)cc1 | nt | ? | nt | 4%[46.1 µM]
Cn1c(O)c(C2=c3ccccc3=NC2=O)sc1=Nc1ccc(Cl)cc1 | 7 | ? | 7.0* | -13%
O=C(COC(=O)/C=C/c1ccc(F)cc1)NC1CCS(=O)(=O)C1 (centres undefined) | nt | -10% | nt | -1%
O=C(CCc1ccccc1)NC(=S)Nc1ccccc1[N+](=O)[O-] | 33 | nt | 12 | nt
Cc1oc(-c2ccc(Cl)cc2)nc1CN1CCC(C(=O)NCCCN2CCOCC2)CC1 | 2 | 13µM* | 0 | ?
Cc1ccccc1C(=O)Nc1nc2c(C)csc2c(=O)s1 | -13 | nt | -2 | nt
COc1ccc(-c2nc(-c3ccc(Br)o3)no2)cc1OC | 35* | nt | 19* | nt
CS(=O)(=O)N(CC(=O)Nc1ccc(F)c(F)c1)c1cccc([N+](=O)[O-])c1 | -7 | 18% | -2 | 10%
CC(C)(C)c1cc(C=C(C#N)C#N)cc(C(C)(C)C)c1O | nt | 2.1µM* | nt | 0.41µM*
O=C(CNc1ccccc1)N/N=C/c1cn(-c2ccccc2)nc1-c1ccccc1 | 54 | ? | 9.7* | 6%
COc1ccc(S(=O)(=O)N2CCCCCC2)cc1 | -5 | 5% | 1 | 4%
Cc1ccc(OCC(=O)NC2CCCCCC2)cc1C | 42 | nt | 25* | nt
O=C(c1ccco1)[C@@H]1[C@@H]2C(=O)N(c3ccc(F)cc3)C(=O)[C@@H]2C2c3ccccc3C=CN21 (some centres undefined) | 21 | nt | 15 | nt
COCCNC(=O)c1ccc(N2CCCCC2)c(NS(=O)(=O)c2ccc(C)cc2)c1 | -1 | 3% | 16* | -3%
CC(=O)NC1(c2ccccc2)CCN(c2cc(C)nc(-c3ccccc3)n2)CC1 | -2 | -16%[46.1 µM] | 1 | -4%
CCOc1ccc(C(=O)Nc2cccc(C(=O)O)c2C)cc1Cl | 66* | 5.8µM* | 31* | 9.2µM*
CC(=O)Nc1ccc(NC(=O)Oc2ccccc2)cc1 | -3 | 2% | 10 | ?
Cc1cc(Cl)c(S(=O)(=O)N2CCSCC2)cc1OCC(=O)NC1CCCCC1 | -9 | 9.2µM* | 3 | ?
CC(C)CCn1c(=O)c2sccc2n2c(CCCC(=O)NC(C)c3ccccc3)nnc12 (centres undefined) | nt | nt | nt | 2%[46.1 µM]
Fc1cccc(NC(=S)N2CCN(c3ccccn3)CC2)c1 | 8 | -7% | 0 | 13µM*
O=C(CCCc1ccccc1)c1ccc2c(c1)OCCO2 | -17 | 0.46µM* | -9 | ?
Nc1cc(Cl)ccc1N1CCCCCC1 | 13 | 29%[46.1 µM] | 12 | 17%
SMILES | Shiga inhibitor | Marburg entry inh | CHX counter | LASV entry inh
COc1ccc(NC(=S)N/N=C/c2cccn2Cc2ccc(F)cc2)cc1 | 46* | ? | 11 | -13%[46.1 µM]
O=C(Nc1cccc(O)c1)c1cnn2cccnc12 | 101* | -41% | 40* | -6%
Cn1ncc([N+](=O)[O-])c1C(=O)Nc1ccccc1 | -2 | nt | 5 | nt
CCCOC(=O)c1ccc(NC(=O)C2C3CCC(C3)C2C(=O)O)cc1 (centres undefined) | 20* | ? | 47* | -7%
O=C(Nc1cccc(C(=O)N2CCOCC2)c1)c1ccccc1 | -8 | -1% | -2 | -29%
C/C(=N\Nc1ccccn1)c1ccc(OC(F)F)cc1 | 38* | ? | 18 | nt
O=C(Cc1ccccc1)N(Cc1cccnc1)c1nc2c(F)cc(F)cc2s1 | nt | nt | nt | 13µM*
CCCN(CC(=O)Nc1cc(Cl)ccc1Cl)C(=O)/C=C/c1ccco1 | 126* | ? | 55* | -2%
COc1cccc2c1OC(=O)CC2c1ccccc1C (centres undefined) | i | nt | -5 | nt
CCCCCC(=O)NCc1c(C(F)(F)F)nn(C)c1N1CCOCC1 | -3 | -28%[46.1 µM] | -2 | -14%
